From PubChem BioAssay (NCI)
Several values for one entry are separate records, joined by “and”; a condition that tells them apart may be missing. Equal entries are not always repeated. About 79,000 compounds went through this panel and 15% of them were active in at least one assay; those are over-represented in the sample as a whole. Some compounds were tested as several samples or in several runs, with calls that do not always agree. Activity calls are given as the source filed them. Cut-off read from the data, not from the text of the source: active = growth inhibition above about 70%; inactive = the rest.

Key:
[1] = NCI Yeast Anticancer Drug Screen. Data for the rad50 strain (AID 155);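 note: 0% = growth of vehicle-only cultures of the same strain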; conditions: S. cerevisiae rad50 strain growth inhibition, stronger effect = higher value
Procedure, shortened: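 Compounds were tested on a yeast strain with an engineered DNA damage repair alteration; the reported value is growth inhibition normalised to vehicle treatment.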

[2] = NCI Yeast Anticancer Drug Screen. Data for the mec2-1 strain (AID 157); conditions: S. cerevisiae mec2-1 strain, stronger effect = higher value
Procedure, shortened: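 Compounds were applied to mec2-1 yeast cells. Their growth was then compared with that of vehicle-treated cultures to give growth inhibition.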

[3] = NCI Yeast Anticancer Drug Screen. Data for the sgs1 mgt1 strain (AID 161);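 note: 0% = growth of cultures given vehicle only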; conditions: S. cerevisiae sgs1 mgt1 strain, stronger effect = higher value
Procedure, shortened: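 Growth of a repair-deficient yeast mutant was monitored after compound treatment and expressed as inhibition relative to vehicle-treated cultures.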

[4] = NCI Yeast Anticancer Drug Screen. Data for the cln2 rad14 strain (AID 165);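 note: 0% = growth equal to vehicle treated cultures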; conditions: S. cerevisiae cln2 rad14 strain, stronger effect = higher value
Procedure, shortened: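 Strain: cln2 rad14 yeast, altered in cell cycle control and DNA damage repair. Read-out: growth inhibition vs vehicle.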

[5] = NCI Yeast Anticancer Drug Screen. Data for the bub3 strain (AID 167); conditions: S. cerevisiae bub3 mutant strain, stronger effect = higher value
Procedure, shortened: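 Growth of a checkpoint-deficient yeast mutant is measured after compound exposure. Values represent inhibition relative to vehicle.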

[6] = NCI Yeast Anticancer Drug Screen. Data for the mlh1 rad18 strain (AID 175); conditions: S. cerevisiae mlh1 rad18 strain growth inhibition, stronger effect = higher value
Procedure, shortened: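 A repair-deficient yeast strain is exposed to test compound, and growth is scored relative to vehicle-treated controls.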

[7] = at 5.0 µM (retest, dose inferred, filed as 0.5)
[8] = at 50.0 µM (retest, dose inferred, filed as 5.0)

SMILES | growth inhibition [1, 7] | growth inhibition [1, 8] | growth inhibition ([1]; at 50.0 µM) | growth inhibition [2, 7] | growth inhibition [2, 8] | growth inhibition ([2]; at 50.0 µM) | growth inhibition [3, 7] | growth inhibition [3, 8] | growth inhibition ([3]; at 50.0 µM) | growth inhibition [4, 7] | growth inhibition [4, 8] | growth inhibition ([4]; at 50.0 µM) | growth inhibition [5, 7] | growth inhibition [5, 8] | growth inhibition ([5]; at 50.0 µM) | growth inhibition [6, 7] | growth inhibition [6, 8] | growth inhibition ([6]; at 50.0 µM)
CC(=O)[C@]1(O)Cc2c(O)c3c(c(O)c2[C@@H](OC2CC(N)C(O)C(C)O2)C1)C(=O)c1c(O)cccc1C3=O (stereo partly drawn) | 88% (active) and 91% (active) | 97% (active) and 96% (active) | 91.1% (active) and 86.5% (active) | 81% (active) and 80% (active) | 98% (active) and 97% (active) | 92.5% (active) and 89% (active) | 73% (active) and 92% (active) | 96% (active) and 98% (active) | 92.4% (active) and 88.3% (active) | 57% (inactive) and 66% (inactive) | 97% (active) and 95% (active) | 88.7% (active) and 89.2% (active) | 77% (active) and 86% (active) | 97% (active) and 98% (active) | 90.8% (active) and 89% (active) | 90% (active) and 87% (active) | 97% (active) and 95% (active) | 90.2% (active) and 92% (active)
Cc1c(-c2ccccc2)ccnc1/C=N/NC(N)=S | 29% (inactive) | 42% (inactive) | 48.1% (inactive) | 9% (inactive) | 53% (inactive) | 79% (active) |  |  |  | 39% (inactive) | 39% (inactive) | 54.4% (inactive) | 49% (inactive) | 45% (inactive) | 80.7% (active) | 18% (inactive) | 36% (inactive) | 82% (active)
CC1=CC(=Nc2ccc(N(C)C)cc2)C=CC1=O | 1% (inactive) | 7% (inactive) | -4.05% (inactive) and 78.8% (active) | -5% (inactive) | 2% (inactive) | 10.2% (inactive) and 46.4% (inactive) | 1% (inactive) | 7% (inactive) | 21.9% (inactive) and 84.1% (active) | -3% (inactive) | -6% (inactive) | -4.55% (inactive) and 33.5% (inactive) | -1% (inactive) | -9% (inactive) | -7% (inactive) and 21.4% (inactive) | -3% (inactive) | 9% (inactive) | 16.4% (inactive) and 66.2% (inactive)
O=C1OC(CN2CCOCC2)CN1/N=C/c1ccc([N+](=O)[O-])o1 (stereo not drawn) | 6% (inactive) | 50% (inactive) | 65.8% (inactive) and -2.7% (inactive) | 8% (inactive) | 41% (inactive) | 26.6% (inactive) and 14.2% (inactive) | 18% (inactive) | 80% (active) | 86% (active) and 69.8% (inactive) | 1% (inactive) | 51% (inactive) | 38.3% (inactive) and -8.55% (inactive) | -4% (inactive) | 9% (inactive) | 36.6% (inactive) and 0.1% (inactive) | 13% (inactive) | 76% (active) | 75.7% (active) and 34.3% (inactive)
OC(CN1CCCCC1)c1cc(-c2ccc(Cl)cc2)nc2cc(Cl)ccc12 (stereo not drawn) | -6% (inactive) | 99% (active) | 90.5% (active) | -13% (inactive) | 100% (active) | 92.7% (active) |  |  |  | -7% (inactive) | 99% (active) | 95.6% (active) | -7% (inactive) | 99% (active) | 99.4% (active) | 18% (inactive) | 99% (active) | 99.2% (active)
CC(=O)Nc1nc(N)c2ncn(C3OC(C(O)CO)C(O)C3O)c2n1 (stereo not drawn) | 0% (inactive) | 1% (inactive) | 1.75% (inactive) and -3.5% (inactive) | 0% (inactive) | 1% (inactive) | 0.35% (inactive) and -7.5% (inactive) | -3% (inactive) | -1% (inactive) | 3% (inactive) and 1.8% (inactive) | 1% (inactive) | 0% (inactive) | 53.5% (inactive) and -80% (inactive) | 1% (inactive) | 0% (inactive) | -10.2% (inactive) and 10.1% (inactive) | -1% (inactive) | 3% (inactive) | 18.9% (inactive) and -12.4% (inactive)
CCCCCCCN | 1% (inactive) | 89% (active) | 50% (inactive) | -9% (inactive) | 85% (active) | 20.9% (inactive) | -2% (inactive) | 91% (active) | 19.9% (inactive) | -5% (inactive) | 52% (inactive) | 33.7% (inactive) | -2% (inactive) | 86% (active) | 12.1% (inactive) | -5% (inactive) | 88% (active) | 48.1% (inactive)
Nc1cc(F)c2c(c1)Cc1ccccc1-2 | 1% (inactive) | 95% (active) | 84.3% (active) | -3% (inactive) | 60% (inactive) | 39.2% (inactive) |  |  |  | 8% (inactive) | 32% (inactive) | 23.7% (inactive) | 9% (inactive) | 92% (active) | 71% (active) | 12% (inactive) | 97% (active) | 58.1% (inactive)
CC[C@](O)(CC(=O)O[C@H]1C(=O)O[C@@H]2C[C@H]3C(C)=CC(=O)[C@@H](O)[C@]3(C)[C@H]3[C@@]4(O)OC[C@]32[C@@H]1[C@@H](C)[C@H]4O)C(C)C | 44% (inactive) | 97% (active) | 88.9% (active) |  |  |  | 57% (inactive) | 98% (active) | 88.9% (active) | 58% (inactive) | 98% (active) | 92.1% (active) | 51% (inactive) | 98% (active) | 90.3% (active) | 50% (inactive) | 97% (active) | 
CC(C)c1ccc(C=Nc2ccc(SSc3ccc(N=Cc4ccc(C(C)C)cc4)cc3)cc2)cc1 | 44% (inactive) | -7% (inactive) | 73.7% (active) | 26% (inactive) | 1% (inactive) | 49.4% (inactive) | 57% (inactive) | -5% (inactive) | 57.6% (inactive) | 5% (inactive) | -13% (inactive) | 12.2% (inactive) | 13% (inactive) | 1% (inactive) | 66.9% (inactive) | 25% (inactive) | -11% (inactive) | 76.4% (active)
O=C(O)/C(=C(/c1ccccc1)c1ccc(Cl)cc1)c1ccccc1 | 35% (inactive) | 98% (active) | 98.2% (active) and 89.3% (active) | 37% (inactive) | 100% (active) | 32.6% (inactive) and -26.5% (inactive) |  |  |  | 55% (inactive) | 99% (active) | 94.2% (active) and 91.3% (active) | 43% (inactive) | 99% (active) | 49.7% (inactive) and 90.3% (active) | 69% (inactive) | 98% (active) | 97.4% (active) and 89.5% (active)
CC1(C)N(OC2CCCCO2)C(c2ccccc2)C(c2ccccc2)=[N+]1[O-] (stereo not drawn) | 18% (inactive) | 24% (inactive) | 34% (inactive) | 12% (inactive) | 21% (inactive) | 3.05% (inactive) | 18% (inactive) | 18% (inactive) | -13.7% (inactive) | 17% (inactive) | 27% (inactive) | 7.4% (inactive) | 19% (inactive) | 25% (inactive) | -23% (inactive) | 21% (inactive) | 24% (inactive) | -6.55% (inactive)
CC(C)OP(=O)(OC(C)C)C(=Nc1ccccc1)NNc1ccc([N+](=O)[O-])cc1 | -22% (inactive) | -15% (inactive) | 71.1% (active) | -21% (inactive) | 2% (inactive) | 16.6% (inactive) | -13% (inactive) | 15% (inactive) | 22.7% (inactive) | -33% (inactive) | -6% (inactive) | -18.8% (inactive) | -17% (inactive) | -20% (inactive) | 43.6% (inactive) | -8% (inactive) | 7% (inactive) | 44% (inactive)
O=c1c(Cl)c(Cl)cnn1CCCl | 40% (inactive) | 92% (active) | 74.9% (active) |  |  |  | -1% (inactive) | 47% (inactive) | -15.6% (inactive) | 6% (inactive) | 32% (inactive) | 7.15% (inactive) | -6% (inactive) | 69% (inactive) | -10.5% (inactive) | 15% (inactive) | 71% (active) | 
C[Si]1(C)CN(CCN)C[Si](C)(C)O1 | 3% (inactive) | 2% (inactive) | -3.85% (inactive) and 55.5% (inactive) | 1% (inactive) | 9% (inactive) | 4.25% (inactive) and 49.5% (inactive) |  |  |  | 2% (inactive) | -3% (inactive) | -20.3% (inactive) and 45% (inactive) | -2% (inactive) | -4% (inactive) | -3.65% (inactive) and 68.4% (inactive) | 0% (inactive) | -2% (inactive) | -1.3% (inactive) and 62.6% (inactive)
O=C(NN1CCOC1=O)OCCCl | -2% (inactive) | 2% (inactive) | 24.7% (inactive) | -1% (inactive) | -6% (inactive) | 18.7% (inactive) | -8% (inactive) | -7% (inactive) | 34.6% (inactive) | 9% (inactive) | 0% (inactive) | 24.6% (inactive) | 6% (inactive) | 2% (inactive) | -16.1% (inactive) | -1% (inactive) | 1% (inactive) | 73.5% (active)
C=C1C(=O)N2c3ccccc3C(C)(C)C2(S)C(=O)N1C (stereo not drawn) | 9% (inactive) | 87% (active) | 88.8% (active) | 3% (inactive) | 86% (active) | 95.6% (active) | 3% (inactive) | 67% (inactive) | 96.5% (active) | -9% (inactive) | 40% (inactive) | 63.9% (inactive) | -5% (inactive) | 78% (active) | 93.6% (active) | 5% (inactive) | 83% (active) | 96.7% (active)
